# HepG2 viability: HepG2 cytotoxicity, counter-screen for TGF-b inhibitors | AID 588856 | HepG2 CAGA-GFP viability, ATP luminescence, 18 h | Potency, µM (doses to about 46.1 µM), for the others: at the highest dose activity change, negative = cytotoxicity, hits mostly cytotoxic | hit rate 0.76% among 410,000
#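 HepG2 CAGA-GFP cells (1000/well, DMEM with 1% FBS) received compound, then TGF-beta at 500 pg/mL final, and were incubated 18 hours at 37 degrees C. Viability was read by CellTiter-Glo luminescence. Media-only wells were set as complete cell-killing and DMSO as no toxicity.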
# ATXN2 expr inh: ATXN2 expression inhibition; HEK-293 ATXN2-luciferase reporter, luminescence, 24 h; Potency, µM (titrated, usually from 57 µM), for the others: top-dose activity change, negative = inhibition, actives largely listed as inhibitors; hit rate 0.72% among 360,000; also: % is scaled to controls: 0 for no effect and ±100 for the full control effect; nearly all actives have a fitted effect of over 55% in size
#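 qHTS (up to 57 uM final) was run with 24 h compound exposure of reporter cells at 37 °C. Each well was multiplexed: SteadyGlo luminescence measured ATXN2-luciferase expression after a fluorogenic Gly-Phe-AFC viability readout (25 uM final).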
# TGFb SMAD3 inh: blocks TGF-b signaling; Potency, µM (top dose mostly 46.1 µM), inactives show at the highest dose activity, negative = inhibition, actives largely listed as inhibitors; hit rate 1.2% among 410,000; HepG2 CAGA-GFP TGF-b/SMAD3 reporter, GFP fluorescence, 18 h; TGF-beta stimulated, 500 pg/mL final; also: % is scaled to controls: 0 for no effect and ±100 for the full control effect; nearly all actives have a fitted effect of over 65% in size
#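 TGF-beta reporter screen: HEPG2 CAGA-GFP, 1% FBS, 500 pg/mL TGF-beta final, 18 h; per-cell GFP summed per well; curves fitted and categorized by class.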
# TDP1 cell noCPT: qHTS for Inhibitors of human tyrosyl-DNA phosphodiesterase 1 (TDP1): qHTS in cells in absence of CPT; DT40 Tdp1-/- hTDP1 cells, no CPT, ATP luminescence, 48 h; AID 686978, 2013; Potency, µM (top dose mostly 46.2 µM), for the others: at the highest dose activity change, negative = growth inhibition, usual class: inhibitors; hit rate 15% among 420,000; also: % is scaled to controls: 0 for no effect and ±100 for the full control effect; nearly all actives have a fitted effect of over 55% in size
#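 Chicken DT40 Tdp1-/- cells stably complemented with human TDP1 were seeded at 400 cells/well with DMSO in place of 20 nM camptothecin. After compound pinning, cells grew at least 48 hr at 37 °C; viability read by CellTiter-Glo luminescence.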
# DT40 TDP1 CPT: growth inhibition of DT40 Tdp1-/-;hTDP1 cells with camptothecin (screen for TDP1 inhibitors). chicken DT40 Tdp1-/-;hTDP1 cells + 20 nM CPT, ATP luminescence, 48 h. Potency, µM (series often up to 46.2 µM), without a hit: at the highest dose activity change, negative = growth inhibition, actives largely listed as inhibitors. hit rate 12% among 420,000; also: % is scaled to controls: 0 for no effect and ±100 for the full control effect; nearly all actives have a fitted effect of over 55% in size
#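 Cell growth measured by CellTiter-Glo luminescence after a minimum 48 h, 37 C compound exposure with 20 nM CPT in Tdp1-knockout DT40 cells stably expressing hTDP1, seeded 400/well; qHTS titration format.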
# ATXN viability: reduces viability in counter-screen for ATXN expression inhibitors | AID 651635 | S2 cells (HEK-293 line with an ATXN2-luciferase reporter) viability, CellTiter-Fluor protease fluorescence, 24 h | hit rate 0.49% among 400,000 | Potency, µM (highest dose often 56.7 µM), most hits filed as cytotoxic; also: nearly all actives have a fitted effect of over 40% in size
# * = called active by the depositor; i = inactive; ? = inconclusive; / = no result shown; ! = not confirmed by another sample; [ ] = dose if it differs, or a comment. Compounds with a hit are over-represented: about 17% of the library has one in this group of screens. Calls follow the shape of the dose curve; as a rule, active = well fitted curve in the direction sought with a large enough effect; inconclusive = small, poorly fitted or top-dose-only effect, or another doubt; inactive = no such curve, though single readings can be large; an effect the other way counts as inactive or inconclusive. Potency is read from the fitted curve at half-maximal effect.
SMILES,HepG2 viability,ATXN2 expr inh,TGFb SMAD3 inh,TDP1 cell noCPT,DT40 TDP1 CPT,ATXN viability
CC(=O)Nc1ccc(Nc2ncnc3c2cnn3-c2ccccc2)cc1,4%,44%,-13%,?,?,i
COc1ccc(C2CC(C)(c3ccc(OC)cc3)Nc3ccccc3N2)cc1 (configuration not stated),-20%,3%,?,15µM*,?,?
NC(CCc1ccccc1)c1csc(NC(=O)NCC2CCCCC2)n1 (configuration not stated),-102%,?,?,15µM*,15µM*,?
O=S1(=O)N[C@H](Cc2ccccc2)COc2cc(N3CC[C@H](O)C3)ccc21,/,14%,/,?,?,i
COc1ccc(C2=NN(C(=O)c3ccco3)C(c3ccco3)C2)cc1OC (configuration not stated),7%,-13%,-2%,18µM*,29µM*,i
O=C(NCc1ccco1)C(c1cccs1)N(Cc1ccccc1)C(=O)Cn1nnc2ccccc21 (configuration not stated),10%,4%,?,?,?,i
COc1cc(CNc2ccc(O)cc2)cc(Br)c1OCc1ccccc1F,-39%,-25%,?,?,16µM*,i
O=C(Nc1ccc(F)cc1F)C1CCN(C(=O)c2cnn(-c3ccccc3)c2-n2cccc2)CC1,-4%,-11%,?,?,?,i
COc1cc(/C=N/NC(=O)c2ccc(C)nc2)cc([N+](=O)[O-])c1O,3%,1%,10%,-12%,20%,i
C[C@@H](Nc1nc(Cl)nc2nc[nH]c12)c1ccccc1,-16%,/,-10%,16µM*,20µM*,/
COc1cc(-c2ccc(C)cc2)cc2c1OCCN(C(=O)CCn1ccc(C)n1)C2,/,/,/,?,0%[9.04 µM],i
COC(=O)CCCC1=CC2=C(c3ccccc3)C(=O)C(C)(OC(=O)C3CCCC3)C(=O)C2=CN1Cc1ccc(OC)cc1 (configuration not stated),1%,-7%,-11%,?,23µM*,i
O=C1NC[C@H](CCCCN2CCN(Cc3ccccc3)C(=O)C2=O)N(Cc2ccccc2)C1=O,/,1%,/,-13%,2%,i
S=C(Nc1ccc(Cl)cc1)NC1CCN(Cc2ccccc2)CC1,-51%,?,?,9.2µM*,21µM*,i
CCCS(=O)(=O)NC(=O)C1(C)CCCN(C(=O)c2cccc(C(F)(F)F)c2)C1 (configuration not stated),-5%,-4%,-4%,-20%,-27%,i
CN(CC(CC(=O)Nc1nncs1)c1ccccc1)S(=O)(=O)c1ccc(Br)cc1 (configuration not stated),-15%,-7%,17%,?,16µM*,i
O=C(Nc1ccccc1F)c1ccc([N+](=O)[O-])s1,-68%,-25%,?,21µM*,21µM*,i
COC(=O)c1ccc(CSc2ncnc3c2sc2nc(N4CCOCC4)c4c(c23)CCCC4)o1,-23%,-3%,-3%,18µM*,?,i
COc1ccc(-c2ccc3c(c2)O/C(=C\c2ccsc2)C3=O)cn1,2%,7%,?,?,?,i
O=C(Cn1nnc(-c2ccccc2)n1)N/N=C/c1cccc([N+](=O)[O-])c1O,-10%,2%,-4%,21µM*,?,i
C=CCN1C(=O)C(CC(=O)NCC)SC1=Nc1ccccc1CC (configuration not stated),4%,-8%,2%,?,-29%,i
CC(C)C[C@H](NC(=O)C1CCN(S(=O)(=O)c2ccccc2)CC1)C(=O)NCc1ccccn1,5%,-5%,8%,13%,-3%,i
COc1cccc(OC)c1C(=O)Nc1cccc(-c2nc3ccccc3[nH]2)c1,-35%,/,-15%,18µM*,?,i
COc1ccc(NC(=O)C(=O)NCC(c2cccnc2)N2CCc3ccccc32)cc1OC (configuration not stated),-4%,/,?,21µM*,?,/
CCc1nc2c(OCc3cc(Cl)cc(Cl)c3)cccn2c1N(C)C(=O)CC(C)C,-52%,?,?,?,26µM*,?
SMILES,HepG2 viability,ATXN2 expr inh,TGFb SMAD3 inh,TDP1 cell noCPT,DT40 TDP1 CPT,ATXN viability
Cc1cc(C)c2cc(C#N)c(SCC(=O)NCc3ccco3)nc2c1,-14%,-17%,-11%,18µM*,18µM*,i
COc1ccc2cc3cc(C(=O)NCCc4ccc(OC)c(OC)c4)oc3nc2c1,-27%,?,-19%,18µM*,12µM*,?
O=C(Nc1ccc(Cl)c(Cl)c1)Nc1cc(C(=O)N2CCOCC2)ccc1N1CCCCC1,-7%,1%,-11%,?,?,i
CCCNC(=O)c1cc(C2CCCN(C(=O)c3ccc(NC(C)=O)cc3)C2)on1 (configuration not stated),3%,4%,-5%,-31%,2%,i
CCOc1ccc(NC(=O)c2cnn3c2NC(C)=C(C(=O)Nc2ccc(Cl)cc2)C3c2ccc(OC)c(OC)c2)cc1 (configuration not stated),-18%,5%,-24%,10µM*,23µM*,i
OC[C@H]1NC[C@H](O)[C@@H](O)[C@H]1O,/,/,/,-4%,-5%,/
COCCCNC(=O)C[C@@H]1C[C@@]2(C(=O)OC)CC(C)(C)CC=C2N(Cc2ccco2)C1=O,/,/,/,0%,-7%,/
Cc1ccc(Sc2c(C)nn(C(=O)COc3ccccc3Br)c2C)cc1,0%,7%,6%,-3%,-12%,i
COc1ccccc1NC(=O)C1=C(C)NC(SCC(=O)Nc2ccc(C(=O)O)cc2)=C(C#N)C1c1cccs1 (configuration not stated),1%,5%,-4%,6%,8%,i
CN1/C(=C\C(=O)COC(=O)C2COc3ccccc3O2)C(C)(C)c2ccccc21 (configuration not stated),1%,-19%,-13%,?,12µM*,i
O=C(Nc1ccc(F)cc1)c1cc2cc3ccc(Cl)cc3nc2o1,-2%,?,?,-20%,0%,i
O=C(CN1c2cccc3cccc(c23)S1(=O)=O)Nc1c(F)c(F)c(F)c(F)c1F,-12%,-2%,-10%,0%,-9%,i
Clc1ccccc1CSc1nnc(C2CCNCC2)o1,-1%,-11%,1%,?,?,i
COc1ccc(-c2cncc3nccn23)cc1OC,3%,1%,3%,0%,6%,i
O=c1cc(CSc2ncn[nH]2)[nH]c2c(Cl)cccc12,-3%,8%,0%,?,?,?
Cc1c(CN(C)C)c2c(n1Cc1ccccc1)C(=O)c1ccc(Br)cc1-2,18µM*,?,?,?,?,?
COc1cc(OC)nc(C(NC(=O)C2CCN(Cc3ccc(Oc4ccccc4)cc3)CC2)c2ccc(F)cc2)n1 (configuration not stated),-35%,-4%,-2%,?,26µM*,i
